Experimental data published in article PMC4336329 (PLoS ONE, 2015).
About 14,000 (4.5%) of roughly 310,000 compounds showed an effect of 50% or more. Effects have a minus sign here. The list comes from a sample in which strong results are over-represented; it also holds similar structures and randomly drawn compounds.

molecular target: human ether-à-go-go-related gene (hERG) potassium channel (human, UniProt Q12809); assay: primary screen, population patch clamp on CHO cells stably expressing hERG; higher = less effect of the substance
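Note: peak tail current of the secondary pulse compared with the same well before compound.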

Sequence of human ether-à-go-go-related gene (hERG) potassium channel (Q12809 whole entry, looked up): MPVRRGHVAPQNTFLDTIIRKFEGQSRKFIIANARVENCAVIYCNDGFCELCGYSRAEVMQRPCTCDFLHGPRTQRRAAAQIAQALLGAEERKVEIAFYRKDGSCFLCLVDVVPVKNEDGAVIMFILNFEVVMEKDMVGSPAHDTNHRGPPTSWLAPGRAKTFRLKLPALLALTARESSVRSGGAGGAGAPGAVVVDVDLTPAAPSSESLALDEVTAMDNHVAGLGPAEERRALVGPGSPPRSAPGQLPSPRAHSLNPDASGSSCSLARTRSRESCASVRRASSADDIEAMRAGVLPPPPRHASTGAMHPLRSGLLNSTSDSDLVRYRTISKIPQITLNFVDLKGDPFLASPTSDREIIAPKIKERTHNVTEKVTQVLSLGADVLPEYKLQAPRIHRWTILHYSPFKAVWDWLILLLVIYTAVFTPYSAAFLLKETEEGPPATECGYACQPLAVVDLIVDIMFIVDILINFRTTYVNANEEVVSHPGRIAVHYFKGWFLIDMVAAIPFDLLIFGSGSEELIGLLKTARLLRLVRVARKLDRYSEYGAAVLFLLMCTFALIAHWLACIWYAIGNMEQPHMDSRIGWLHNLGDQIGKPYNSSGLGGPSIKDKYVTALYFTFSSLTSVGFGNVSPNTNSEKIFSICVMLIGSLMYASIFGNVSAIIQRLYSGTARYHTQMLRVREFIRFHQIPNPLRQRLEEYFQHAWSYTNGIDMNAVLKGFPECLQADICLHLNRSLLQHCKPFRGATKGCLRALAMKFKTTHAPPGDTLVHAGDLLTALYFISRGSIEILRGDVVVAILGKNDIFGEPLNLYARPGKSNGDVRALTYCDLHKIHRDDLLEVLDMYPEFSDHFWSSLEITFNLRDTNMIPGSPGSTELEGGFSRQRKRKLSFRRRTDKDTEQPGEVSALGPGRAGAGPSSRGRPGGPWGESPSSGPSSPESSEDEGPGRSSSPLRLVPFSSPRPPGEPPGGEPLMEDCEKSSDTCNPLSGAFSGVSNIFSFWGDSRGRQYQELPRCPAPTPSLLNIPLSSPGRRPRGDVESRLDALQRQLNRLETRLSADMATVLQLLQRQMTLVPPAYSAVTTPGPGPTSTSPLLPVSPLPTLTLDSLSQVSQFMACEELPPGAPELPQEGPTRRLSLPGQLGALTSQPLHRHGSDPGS

Structure (SMILES)	hERG current change (%, negative = inhibition) at 10uM
Cc1ccc(S(=O)(=O)NCC(=O)NCC(=O)OC(C(=O)NC(N)=O)C(C)C)cc1C (centres unmarked)	8.86%
CCOC(=O)C1(C)NC(c2ccco2)C2C(=O)N(C)C(=O)C21 (centres unmarked)	13.6%
Cc1cc(C)n2nc(C(=O)OCC(=O)Nc3ccc4c(c3)OC(F)(F)O4)nc2n1	-63.8%
CC(C)c1ccc(NC2CCCN(C(=O)CCN3CCOCC3)C2)cc1 (centres unmarked)	0.518%
S=C(NCc1ccccn1)Nc1ccccc1	16.3%
CN1/C(=C\C=Nc2cc(S(=O)(=O)N3CCOCC3)ccc2N2CCOCC2)C(C)(C)c2ccccc21	-71%
COc1ccc(-c2ccnc3c(C#N)cnn23)cc1	6.06%
Cc1ccc(Cl)cc1N1CCN(Cc2nnnn2C2CCCCC2)CC1	7.78%
COc1ccc(-c2csc(NC(=O)Cc3ccccc3F)n2)cc1OC	2.29%
CCCc1cc(CNC(=O)C2CCC(=O)N(CCc3cccc(F)c3)C2)on1 (centres unmarked)	-49.6%
CN(C)CCCN(C(=O)c1ccc(Br)s1)c1nc2cc3c(cc2s1)OCO3.Cl	-52%
Cc1cc(NC(=O)c2cc([N+](=O)[O-])cc([N+](=O)[O-])c2)n(-c2ccccc2)n1	7.63%
OCCNCCCOc1cc(Cl)ccc1Cl	-14.4%
COc1cccc(C(=O)N2CCN(Cc3cccc(F)c3)CC2)c1.O=C(O)C(=O)O	-7.48%
O=C(NCc1ccco1)/C(=C/c1ccc(Cl)cc1)NC(=O)c1ccco1	-14%
CCc1nc(SCc2ccccc2C)n[nH]1	26.9%
Cc1cccc(OCC(=O)N2CCCc3ccccc32)c1	8.85%
CCc1nc(SCC(=O)Nc2cc(OC)ccc2OC)c2c(C)c(C)sc2n1	3.63%
CC1CCc2c(sc(NC(=O)COC(=O)c3ccccc3NCc3ccco3)c2C#N)C1 (centres unmarked)	7.34%
COc1ccc(CSCCc2n[nH]c(=S)n2-c2ccccc2)cc1	20.1%
O=C(c1ccc(F)cc1)C1CCN(C(=S)Nc2ccccc2Cl)CC1	0.35%

Structure (SMILES)	hERG current change (%, negative = inhibition) at 10uM
CC(=O)CCc1c[nH]c2c(C(=O)O)cccc12	5.11%
O=c1cc(-c2ccccc2)oc2ccccc12	-4.17%
COc1ccc(CCNCc2ccc(Br)cc2)cc1OC.O=C(O)C(=O)O	-62.9%
COC(=O)c1ccc(C(=O)OC)c(NC(=O)CN2CCN(c3ccc(OC)cc3)CC2)c1	11.5%
CC1=CC(C)[C@@H]2COC(c3ccc(O)cc3)[C@H]1C2C (some centres unmarked)	4.96%
CCCC(=O)c1ccc(N2CCN(C(=O)c3ccccc3)CC2)c(F)c1	-66.7%
CCN(C(=O)CSc1nc2cc(Cl)ccc2c(=O)n1CC(C)C)C1CCS(=O)(=O)C1 (centres unmarked)	2.51%
CCOC(=O)CSc1ccc2nnc(-c3ccncc3)n2n1	-31.4%
Nc1c(C(=O)CSc2nc(-c3ccccc3)cs2)c(=O)[nH]c(=O)n1C1CC1	-7.63%
COc1cc(/C=N/n2c(C)nc3ccccc3c2=O)ccc1O	4.55%
CN(C)CCN(C(=O)CCc1ccccc1)c1nc2c(F)cc(F)cc2s1.Cl	-33.4%
O=C(CCN1CCN(C(=O)c2ccco2)CC1)Nc1ccc(F)cc1	-22.4%
Cc1ncc(CN2CCCC(C(=O)Nc3ccc(-c4cccc(F)c4)cc3)C2)s1 (centres unmarked)	1.64%
Cc1ccc(C(=O)N2CCCC(N3CCN(c4cccc(C(F)(F)F)c4)CC3)C2)s1 (centres unmarked)	-51%
N#Cc1c(N)c(C(=O)c2ccccc2)n2ccccc12	10.7%
Cc1ccc(CCNC(=O)c2nc(CS(=O)(=O)c3ccc(Cl)cc3)no2)cc1	31.6%
O=C(CSC1=Nc2ccccc2C2=NC(CC(=O)NC3CCCCC3)C(=O)N12)NCc1ccco1 (centres unmarked)	-29.9%
CS(=O)(=O)c1ccc(N2CCN(S(=O)(=O)c3cccs3)CC2)c([N+](=O)[O-])c1	-67.1%
CCn1c(=N)n(CCO)c2ccccc21.Cl	5.84%
CC1CCN(C(=O)c2cc3ccccc3c(=O)o2)CC1	5.74%
Cc1ccc(N2CCN(C(=O)C3CCCN(c4ncnc5c4nc4n5CCCCC4)C3)CC2)c(C)c1 (centres unmarked)	-7.35%

Structure (SMILES)	hERG current change (%, negative = inhibition) at 10uM
COC(=O)c1sc2ccccc2c1NC(=O)c1ccc(S(=O)(=O)N2CCCCC2)cc1	11.2%
O=C(CN1CCN(CC(=O)Nc2ccccc2Cc2ccccc2)CC1)Nc1ccccc1Cl	20%
Cc1cccc(NS(=O)(=O)c2cccc(C(=O)N3CCN(c4ccccn4)CC3)c2)c1	-22.7%
CCOC(=O)N1CCN(c2ncnc3c2[nH]c2ccc(OC)cc23)CC1	-44.1%
Cc1ccc(NC(=O)C2CCN(S(=O)(=O)c3cccs3)CC2)cc1C	-31.1%
CCOC(=O)c1c(NC(=O)CSc2nnc(-c3ccccc3)o2)sc(C(C)=O)c1C	5.01%
Cn1c(C(=O)OCC(=O)NCc2cccs2)cc2sccc21	3.37%
Cn1c(SCc2nc3ccccc3c(=O)[nH]2)nc2ccccc21	0.933%
O=C(NCc1ccco1)C(=O)NCC(c1ccco1)N1CCOCC1 (centres unmarked)	13%
CN(C)CCSCc1nnc2n1-c1ccc(Cl)cc1C(c1ccccc1Cl)=NC2.c1ccccc1	-73.7%
Fc1ccccc1N1CCN(C2CCCN(Cc3cccc(C(F)(F)F)c3)C2)CC1 (centres unmarked)	-52.1%
O=C(CSc1nnc(Cc2ccccc2)o1)Nc1ccc2c(c1)OCO2	10.5%
Cn1cc(-c2nnnn2-c2ccc(Cl)cc2)c(C(F)(F)F)n1	-4.49%
CC(C)(C)c1nnc(NS(=O)(=O)c2ccc([N+](=O)[O-])cc2)s1	28.3%
Cc1ccc(C(=O)NC(C)c2ccc(-n3ccnc3)cc2)o1 (centres unmarked)	-37.4%
O=C(c1ccc(N2CCCCC2)c([N+](=O)[O-])c1)N1CCN(S(=O)(=O)c2ccccc2)CC1	-49.9%
CC1CN(C2CCN(S(=O)(=O)c3ccc4ccccc4c3)CC2)CC(C)O1 (centres unmarked)	-22.5%
Cc1ccc(NCc2nnc(SCC(=O)Nc3ncc(C)s3)n2CC2CCCO2)c(C)c1 (centres unmarked)	-12.4%
O=C(COC(=O)CNC(=O)c1ccccc1F)Nc1ncc(Cl)cc1Cl	-3.8%
Cc1cc(=O)n2c3ccccc3n(CC(O)CN3CCCC3)c2c1C#N (centres unmarked)	-44.8%
Cc1ccc(Cn2cc(C(=O)NN)c(=O)c3ccc(F)cc32)cc1	-51.6%

Structure (SMILES)	hERG current change (%, negative = inhibition) at 10uM
COc1ccc(CN2CCCC(C(=O)N3CCc4ccccc4C3)C2)cc1OC (centres unmarked)	-62%
CCOc1ccc(N(CC(=O)NCCCOC)S(C)(=O)=O)cc1	4.53%
CCOCCCNCC(O)c1ccccc1.O=C(O)C(=O)O (centres unmarked)	3.55%
CCc1cc2c(=O)n(Cc3ccco3)c(SCC(=O)NC3CCS(=O)(=O)C3)nc2s1 (centres unmarked)	-72.2%
COc1ccc(S(=O)(=O)Nc2ccc(Nc3ccccc3)cc2)cc1	5.15%
Cc1ccc(-n2c(O)c(C=NCCN3CCNCC3)c(=O)[nH]c2=S)cc1	22%
O=C(Nc1ccc(S(=O)(=O)N2CCCCC2)cc1)c1ccccc1Cl	-73.1%
CC(=O)N(CC1CCCO1)c1nnc(-c2cnccn2)s1 (centres unmarked)	12.8%
COC(=O)CCCC(=O)N1CCC(CCC(=O)NCc2ccc(F)cc2)CC1	-24%
CC(=O)N1CCN(CC(=O)Nc2c(Cl)cc(Cl)cc2Cl)CC1	-54.2%
CN(CC(=O)Nc1ccccc1Cl)C(=O)Cn1cc(C(F)(F)F)cc(Cl)c1=O	-6.27%
c1cnc(SCCOc2cccc3ccccc23)nc1	-8.05%
CC(=O)N1N=C(c2ccc(C)cc2)CC1c1ccc2c(c1)OCO2 (centres unmarked)	-30.1%
COc1ccccc1NC(=S)N(CCCN(C)C)Cc1cc2cc3c(cc2[nH]c1=O)OCO3	33.3%
COc1cccc(-c2nc(CS(=O)(=O)CC(=O)NCCc3ccc(OC)cc3OC)c(C)o2)c1	-13%
O=C1c2oc3ccc(Br)cc3c(=O)c2C(c2cccc(F)c2)N1CCO (centres unmarked)	-1.34%
O=C(N/C(=C\c1ccco1)C(=O)N1CCCC1)c1ccccc1	1.23%
COC(=O)c1ccccc1NC(=S)N(Cc1ccc2c(c1)OCO2)Cc1cc2cc(C)ccc2[nH]c1=O	0.949%
CCCOc1ccc(C(=O)OCCN(CC)CC)cc1N.Cl	-51.9%
CNC(=S)N(Cc1ccc(OC)cc1)Cc1cc2ccc(C)cc2[nH]c1=O	14%
